# Screens from PubChem.
# Pol beta inh = qHTS Assay for Inhibitors of DNA Polymerase Beta | P06746 | Pol beta primer extension/strand displacement, fluorescence kinetic | Potency, µM (highest dose often 114 µM), inactives show top-dose activity change, negative = inhibition, hits mostly inhibitors | 1.3% of 340,000 active; note: potency is the fitted concentration of half-maximal effect; % is set by controls: 0 for no effect and ±100 for the full control effect
#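 10 nM enzyme + cpd, 15 min RT; start with substrate 50 nM final; read 0 min and after 10 min RT. Corrected, normalized data; 4-parameter Hill curve fit.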
# POLK inh = qHTS for Inhibitors of Polymerase Kappa; AID 588579, 2011; 0.53% of 400,000 active; Potency, µM (titrated, usually from 107 µM), inactives show top-dose activity, negative = inhibition, actives largely listed as inhibitors; DNA polymerase kappa (Homo sapiens), Q9UBT6; purified Pol kappa, fluorescent DNA synthesis assay, 10 min; note: potency is the fitted concentration of half-maximal effect; % is set by controls: 0 for no effect and ±100 for the full control effect
#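 First, compounds were pin-transferred onto 10 nM Pol kappa. After 15 min at room temperature, substrate was added to 50 nM final. Fluorescence was then measured kinetically at 0 and 10 min.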
# Pol iota inh = qHTS for Inhibitors of Polymerase Iota; DNA polymerase iota (Homo sapiens), Q9UNA4; Pol iota fluorescent replication assay, 10 min; Potency, µM (titrated, usually from 115 µM), for inactives: at the highest dose activity, negative = inhibition, most hits filed as inhibitors; 1% of 390,000 active; AID 588590, 2011; note: potency is the fitted concentration of half-maximal effect
#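 Fluorescent replication assay read twice, at 0 min and 10 min after adding 50 nM (final) substrate. Enzyme (10 nM) and compounds were first incubated 15 min at room temperature; enzyme-free buffer wells were negative controls.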
# PI4K2A inh = qHTS for small molecular inhibitors of PI4K2A; Phosphatidylinositol 4-kinase type 2-alpha (Homo sapiens), Q9BTU6; purified PI4K2A, ADP-Glo luminescence, 1 h; stronger effect = lower value; activity change, negative = inhibition, % at 76.9 µM; 0.13% of 420,000 active; AID 1346378, 2018; in the data active = activity change below about -50%; inconclusive = mostly about -30% to -49%;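 note: -100% = wells without enzyme as full effect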
# Target sequence (Q9BTU6 whole entry, looked up): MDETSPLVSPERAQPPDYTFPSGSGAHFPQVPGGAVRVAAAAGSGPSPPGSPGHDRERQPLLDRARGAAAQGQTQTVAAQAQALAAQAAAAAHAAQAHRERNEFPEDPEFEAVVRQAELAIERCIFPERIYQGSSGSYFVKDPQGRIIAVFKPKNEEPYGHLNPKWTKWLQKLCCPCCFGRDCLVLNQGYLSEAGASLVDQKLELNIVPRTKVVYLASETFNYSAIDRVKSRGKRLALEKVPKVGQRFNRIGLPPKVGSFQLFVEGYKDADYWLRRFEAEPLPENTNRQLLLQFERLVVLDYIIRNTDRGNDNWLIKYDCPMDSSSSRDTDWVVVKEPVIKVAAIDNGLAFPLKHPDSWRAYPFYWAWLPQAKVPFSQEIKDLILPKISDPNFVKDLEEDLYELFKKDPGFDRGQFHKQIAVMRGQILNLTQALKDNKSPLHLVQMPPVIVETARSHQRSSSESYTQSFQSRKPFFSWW
#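 Compounds are screened against recombinant PI4K2A using PI as substrate and ATP, the latter dispensed at 300 microM. Reactions run one hour at ambient temperature before ADP-Glo detection; full inhibition defined by wells lacking enzyme.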
# PI5P4K alpha inh = qHTS for Inhibitors of phosphatidylinositol 5-phosphate 4-kinase (PI5P4K). max response, %. 1.2% of 330,000 active. PI5P4Kalpha enzyme, ADP-Glo luminescence, 60 min; stronger effect = lower value. Phosphatidylinositol 5-phosphate 4-kinase type-2 alpha (Homo sapiens), P48426. AID 652105, 2013; active = max response of -50% or lower; inconclusive = between -30% and -50%; inactive = -30% or higher; note: value at the top dose of about 77 µM; % is set by controls: 0 for no effect and ±100 for the full control effect
#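 Enzyme plus substrate dispensed, test compounds pinned in, then ATP (5 microM final) added. After 60 min at RT, ADP-Glo reagent 1 for 45 min and reagent 2 for 30 min preceded luminescence imaging.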
# Pol eta inh = qHTS for Inhibitors of Polymerase Eta | 1.2% of 390,000 active | Potency, µM (top dose mostly 114 µM), without a hit: at the highest dose activity change, negative = inhibition, most hits filed as inhibitors | recombinant Pol eta, fluorescent DNA replication assay | DNA polymerase eta (Homo sapiens), Q9Y253; note: potency is the fitted concentration of half-maximal effect; % is set by controls: 0 for no effect and ±100 for the full control effect
#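 Fluorescent replication assay: 50 nM final substrate added after a 15 min room-temperature compound preincubation with 10 nM enzyme. Signal taken at 0 min and again at 10 min.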
# Numbers without * were called inactive; ? = inconclusive; / = no result given; [ ] = dose if it differs, or a comment. Sampled rows, rich in hits. Any-hit rate of the full collection: about 2.8%. Unless noted, calls come from the whole dose curve; as a rule, active = well fitted inhibition curve with a large enough effect; inconclusive = small, poorly fitted or top-dose-only effect, or another doubt; inactive = no such curve, though single readings can be large or run the other way.
SMILES,Pol beta inh,POLK inh,Pol iota inh,PI4K2A inh,PI5P4K alpha inh,Pol eta inh
O=C(COc1ccccc1)NCC(=O)N1CCCCCC1,/,-2%,18%,-2,-1,-10%
Cc1c[nH]c2cccc(-c3ccc(Cl)cc3Cl)c12,/,/,/,-4,/,/
CC(=O)c1ccccc1NS(=O)(=O)c1cccc2nsnc12,25µM*,79µM*,45µM*,1,?,50µM*
COc1cc(N(C)C)cc(CN(C)CCc2ccc([N+](=O)[O-])cc2)c1O,/,3µM*,/,/,/,/
CC[C@]12c3[nH]c4cc(-c5ccco5)ccc4c3CCN1C(=O)[C@@H](CC(=O)NCC13CC4CC(CC(C4)C1)C3)C[C@@H]2C(=O)N1CCN(C(=O)C2CC2)CC1,/,7%,-1%,3,-20,-13%
Cc1ccc(S(=O)(=O)N2CC=C(c3c(C)n(CC(=O)N4CCCC4)c4ccccc34)CC2)cc1C,-2%,-15%,79µM*,0,/,-14%
C=CCNc1n[nH]c(=S)s1,/,/,/,-1,0,3%
CCC(CCC(C)C1CCC2C3CCC4CC(O)CC[C@@]4(C)C3CC[C@@]12C)C(C)C (stereo partly drawn),/,-10%[60.1 µM],/,/,/,/
COc1cc(OC)cc(C(=O)Nc2nnc(NC(=S)Nc3ccccc3)s2)c1,-3%,79µM*,5%,-5,-55*,?
N#Cc1c(-c2ccccc2)cc(-c2ccco2)c(C#N)c1N,40µM*,/,/,/,/,/
O=C(N/N=C\C=C\c1ccc(Br)cc1)c1ccc2c(c1)OCO2,35µM*,-13%,?,0,-14,-18%
COc1cc(N2C(=O)C=CC2=O)ccc1N1C(=O)C=CC1=O,/,40µM*,40µM*,-17,-68*,25µM*
CC1=CC(c2ccccc2)n2nc(N3C(=O)c4ccccc4C3=O)nc2N1 (stereo not drawn),-16%,45µM*,7%,7,/,-19%
CC1=C(C(=O)Nc2ccccc2)C2(CCCCC2)C(C#N)=C(S)N1,-26%,-17%,-7%,10,-58*,-8%
CCCOc1ccc(-c2cccc(NS(=O)(=O)c3cc(OC)ccc3OC)c2)nn1,-29%,-12%[60.1 µM],15%,1,/,-16%
Fc1ccc(C(c2nnnn2C2CCCC2)N(Cc2ccco2)CC2CCCO2)cc1 (stereo not drawn),1%,-14%,?,-5,1,-15%
CC(=O)Oc1ccc2c(c1)c(C(C)=O)c(C)n2C,0.89µM*,-3%,12%,15,/,-7%
O=C(NC1CCCCC1)c1c[nH]c2ccc(S(=O)(=O)Nc3ccccc3F)cc2c1=O,25µM*,-14%,?,-4,/,?
C=C(CCC12O[C@H](C(=O)O)[C@@](O)(C(=O)O)[C@](C(=O)O)(O1)[C@H](OC(=O)/C=C/[C@@H](C)C[C@@H](C)CC)[C@H]2O)[C@@H](OC(C)=O)[C@H](C)Cc1ccccc1,/,3.5µM*,/,/,/,/
Cc1cnccc1/C=C/c1ccc(N)cc1,/,9%,29%,/,/,/
Cc1ccccc1-c1cnc(C(O)c2ccc(F)cc2)[nH]1 (stereo not drawn),/,/,/,-2,0,/
COc1cccc(C(=O)N2c3cc(C)ccc3C(C)(c3ccccc3)CC2(C)C)c1 (stereo not drawn),3%,-14%,43%,4,/,-26%
Cc1ccccc1C(=O)Nc1nc(=S)ss1,15%,-21%,-1%,1,?,-3%
CCNc1ccc(Br)cc(C(=O)/C=C/c2ccc(Cl)cc2Cl)c1=O,13µM*,?,8.9µM*,6,?,14µM*
CCCc1nc2sc3c(SCC(=O)NCc4ccco4)ncnc3c2c2c1CCC2,10µM*,28µM*,?,-10,/,14µM*
SMILES,Pol beta inh,POLK inh,Pol iota inh,PI4K2A inh,PI5P4K alpha inh,Pol eta inh
NS(=O)(=O)c1ccc(N/N=C/c2ccc(O)cc2O)c([N+](=O)[O-])c1,25µM*,?,50µM*,-5,-11,?
CCCc1c(C(=O)N/N=C/c2c[nH]c3ccccc23)nnn1-c1nonc1N,/,/,/,0,0,-16%
CCC(C(=O)O)N1C(=O)/C(=C/C(C)=C/c2ccccc2)SC1=S (stereo not drawn),-11%,-11%,?,-7,-2,-18%
COc1ccc(OC)c(/C=C2\SC(=S)N(NS(=O)(=O)c3ccccc3)C2=O)c1,?,-4%[60.1 µM],?,1,?,-8%
Cc1ccc(NC(=O)CSCc2ccco2)cc1,-1%,-13%,60%,-2,-2,-11%
CCS(=O)(=O)c1ncc(Cl)c(C(=O)N2CCN(c3cccc(Cl)c3)CC2)n1,-25%,0%,-20%,2,/,-11%
CC1=C(SCc2ccccc2)C(=O)c2ccccc2C1=O,/,-11%,3.2µM*,?,?,32µM*
CC1=C(C#N)c2nc(N)c(C#N)c(C)c2/C1=C\c1ccc(C)cc1,5%,/,/,/,/,/
O=[N+]([O-])c1ccc(Nc2nc(NCCN3CCOCC3)nc(Nc3ccc(I)cc3)n2)cc1,/,-20%,5%,/,/,/
CCCCCC(=O)Nc1cccc(C2=NOC3(C2)C[C@H](C(N)=O)N(C(=O)CC#N)C3)c1 (stereo partly drawn),40µM*,/,/,/,/,/
O=C(NCc1ccc(Cl)c(Cl)c1)O[C@H]1CC[C@@]23CCCN2C(=O)CCC[C@H]3C1,/,/,/,-4,/,/
CC1CN(c2ccccc2)C(=O)CS1 (stereo not drawn),45µM*,-25%,?,-3,?,20µM*
Cn1c(C(=O)NCCc2ccccc2)cc2cc(S(=O)(=O)N3CCCCC3)ccc21,-1%,-12%[60.1 µM],2%,-1,/,1%
Cc1ccc(-c2[nH]ncc2/C=N/n2c(COc3ccccc3)nc3ccccc3c2=O)cc1,1%,-16%,23%,3,1,-13%
CCOc1ccccc1NC(=O)c1cc(-c2ccncc2)nc2c(Cl)cccc12,16µM*,-16%,-10%,-5,2,-4%
Cc1c(Cl)cccc1NC(=O)CNc1cccc(S(=O)(=O)N(C)C)c1,79µM*,-6%,11%,0,-8,-11%
CCN(c1ccc(OC)cc1)S(=O)(=O)c1nnc(NC(=O)c2ccco2)s1,?,-24%,?,1,?,?
O=C(NCCc1ccccc1)c1nccc2ccccc12,/,-3%,6%,-2,2,4%
O=c1c2ccccc2nc(COc2ccccc2)n1/N=C/c1ccc(O)c(O)c1,?,?,?,0,-15,32µM*
COc1ccc2oc(=O)c(/C(C)=N/Nc3nc(-c4cc(C)ccc4C)cs3)cc2c1,-1%,1%,16%,-2,-11,-10%
Cc1ccc2cc(C3C(C#N)=C(N)Oc4c3ccc3cccnc43)c(=O)[nH]c2c1 (stereo not drawn),-9%,0%,88%,4,/,-18%
Cc1cccc(Nc2nc(N)nc(N)c2N=O)c1,/,-4%,2%,-19,-51*,-5%
N[C@@H](Cc1cc(-c2ccc(Cl)cc2Cl)cc(CP(=O)(O)O)c1O)C(=O)O,/,1.8µM*,/,/,/,/
Cn1nnc(NC(=S)NC(=O)/C=C/c2ccco2)n1,?,?,?,-8,-71*,18µM*
